This is an account of results in PubChem BioAssay (Tox21).

Results filed as inconclusive are left out. Active and inactive are the calls of the source. Calls come from the whole dose curve. Starred links: 1 amine or outer side, 2 acyl side, 3 side chain; linkers in the order of their positions; H or OH if unused. Positions of bridges follow the written chain, without caps; N, C: chain ends. Non-standard residues stand in square brackets, D forms with d. Residues, ends and D or L forms follow the SMILES beside them. Chains are numbered I, II in the order given. Actinocin(9to1) = Cc1c2oc3c(C)ccc(C(=O)[*:1])c3nc-2c(C(=O)[*:2])c(N)c1=O; NMeV = CN[C@H](C(=O)O)C(C)C; Sar = CNCC(=O)O

The target in test [1] is Acetylcholinesterase (Homo sapiens) (UniProt P22303). Put plainly: Acetylcholinesterase (AChE) small molecule antagonists: colormetric cell-based qHTS assay (AID 1347395). Note: nearly all actives have a fitted effect of over 30% in size. Note: potency is the fitted concentration of half-maximal effect. A digest of the protocol: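 SH-SY5Y cells, plated overnight at 37 C, were exposed to compounds for 30 min at 37 C and 5% CO2. Acetylthiocholine plus DTNB was then added, and thiocholine from endogenous AChE was quantified colorimetrically after 90 min at 37 C.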

The target is the same in test [2]. Put plainly: Acetylcholinesterase (AChE) small molecule antagonists: enzyme-based qHTS assay (AID 1347397). Note: nearly all actives have a fitted effect of over 55% in size. The note with it: Potency: AChE enzyme activity inhibition; outcome: AChE enzyme activity inhibition. A digest of the protocol: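 Tox21 library chemicals are tested in qHTS format against recombinant human AChE. The enzyme, dispensed at 50 mU/mL, sits with compound for 30 min at room temperature. A DTNB–acetylthiocholine cocktail follows, and colour is read after 10 min.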

Test [3] has the same target. Description: Acetylcholinesterase (AChE) small molecule antagonists: fluorescence cell-based qHTS assay (AID 1347398). Note: nearly all actives have a fitted effect of over 50% in size. Note: potency is the fitted concentration of half-maximal effect. Particulars: Potency: AChE activity; outcome: AChE activity. A digest of the protocol: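 Cellular AChE inhibition: SH-SY5Y cells treated with test chemical for 30 min at 37 C, then acetylthiocholine hydrolysis followed over 40 min at room temperature via thiocholine-reactive Thiolite Green fluorescence (490/520 nm).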
(In qHTS, concentration-response curves come from the screen itself.)

Test [4] shares this target. Put plainly: Acetylcholinesterase (AChE) small molecule antagonists: enzyme-based qHTS assay with human liver microsomes (AID 1347399). Note: nearly all actives have a fitted effect of over 60% in size. Particulars: Potency: qHTS inhibition; outcome: qHTS inhibition. A digest of the protocol: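 Recombinant human AChE (50 mU/mL in the enzyme mix) and human liver microsomes (0.25 mg/mL final) were preincubated with compound and NADPH (0.25 mg/mL final) for 30 min at 37 C. Acetylthiocholine/DTNB was then added; thiocholine was read colorimetrically after 10 min at room temperature.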

Chain of Acetylcholinesterase (Homo sapiens) (P22303 whole entry, looked up): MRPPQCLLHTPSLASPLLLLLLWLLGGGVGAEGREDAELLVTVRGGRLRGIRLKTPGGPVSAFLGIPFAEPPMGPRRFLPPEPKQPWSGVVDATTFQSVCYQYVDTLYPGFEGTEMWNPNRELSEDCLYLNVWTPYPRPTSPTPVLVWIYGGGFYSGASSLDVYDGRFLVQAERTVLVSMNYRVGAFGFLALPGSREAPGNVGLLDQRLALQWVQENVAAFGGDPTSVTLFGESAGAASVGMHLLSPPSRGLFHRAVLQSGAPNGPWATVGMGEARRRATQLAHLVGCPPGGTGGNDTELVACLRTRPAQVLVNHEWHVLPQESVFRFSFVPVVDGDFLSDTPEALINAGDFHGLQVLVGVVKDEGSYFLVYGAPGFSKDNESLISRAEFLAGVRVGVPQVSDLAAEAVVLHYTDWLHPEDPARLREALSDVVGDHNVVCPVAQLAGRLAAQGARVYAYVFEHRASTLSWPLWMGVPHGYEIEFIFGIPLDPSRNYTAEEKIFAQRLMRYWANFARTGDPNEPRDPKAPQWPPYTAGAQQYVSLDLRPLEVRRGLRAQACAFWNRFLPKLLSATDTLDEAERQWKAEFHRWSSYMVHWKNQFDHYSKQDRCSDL

For `Cc1c2oc3c(C)ccc(C(=O)N[C@@H]4C(=O)N[C@H](C(C)C)C(=O)N5CCC[C@H]5C(=O)N(C)CC(=O)N(C)[C@@H](C(C)C)C(=O)O[C@@H]4C)c3nc-2c(C(=O)N[C@@H]2C(=O)N[C@H](C(C)C)C(=O)N3CCC[C@H]3C(=O)N(C)CC(=O)N(C)[C@@H](C(C)C)C(=O)O[C@@H]2C)c(N)c1=O` (I: T[dV]P[Sar][NMeV] / II: T[dV]P[Sar][NMeV]; ester I:1-I:C, II:1-II:C; linker I:N-II:N via Actinocin(9to1)), the Potency result in test [1], in test [2], in test [3] and in test [4] was “inactive” throughout.

As to `CCCCCCCCCCCC(=O)N(C)CC(=O)O`, the Potency entry in test [1], in test [2], in test [3] and in test [4] was “inactive” in each case.

Regarding `O=C(O)[C@H](O)[C@@H](O)[C@H](O)[C@H](O)CO`, the Potency entry in test [1], in test [2], in test [3] and in test [4] was “inactive” throughout.

Turning to `Nc1ccccc1N`, the Potency entry in test [1], in test [2], in test [3] and in test [4] was “inactive” each time.

With `CCOCOCC`, the Potency result in test [1], in test [2], in test [3] and in test [4] was “inactive” in each case.

Turning to `CCCc1nc(C)c2c(=O)[nH]c(-c3cc(S(=O)(=O)N4CCN(CC)CC4)ccc3OCC)nn12`, the Potency result in test [1], in test [2], in test [3] and in test [4] was “inactive” throughout.

Take `OC[C@H]1O[C@@H](OCCc2ccc(O)cc2)[C@H](O)[C@@H](O)[C@@H]1O`: the Potency result in test [1], in test [2], in test [3] and in test [4] was “inactive” each time.

In the case of `O=C(CCCCCCCCc1cccnc1)N1CCC(C=C(c2ccccc2)c2ccccc2)CC1`, the Potency entry in test [1], in test [2], in test [3] and in test [4] was “inactive” in each case.

In the case of `Nc1cc(S(=O)(=O)O)ccc1O`, the Potency result in test [1], in test [2], in test [3] and in test [4] was “inactive” throughout.

`C=C(C)C(=O)OCCOc1ccccc1`: the Potency entry in test [1], in test [2], in test [3] and in test [4] was “inactive” throughout.

As for `Nc1ccccc1S(=O)(=O)O`, the Potency result in test [1], in test [2], in test [3] and in test [4] was “inactive” each time.

Consider `O=C(/C=C/C=C/c1ccc2c(c1)OCO2)N1CCCCC1`, for which the Potency result in test [1], in test [2], in test [3] and in test [4] was “inactive” each time.

For `CC(C)Nc1ccccc1`, the Potency result in test [1], in test [2], in test [3] and in test [4] was “inactive” in each case.

Take `O=C(O)c1ccco1`: the Potency entry in test [1], in test [2], in test [3] and in test [4] was “inactive” each time.

In the case of `FC(F)(F)c1ccccc1Cl`, the Potency result in test [1], in test [2], in test [3] and in test [4] was “inactive” throughout.

As to `Cc1cc(C(C)(C)C)c(O)c(C)c1Cn1c(=O)n(Cc2c(C)cc(C(C)(C)C)c(O)c2C)c(=O)n(Cc2c(C)cc(C(C)(C)C)c(O)c2C)c1=O`, the Potency entry in test [1], in test [2], in test [3] and in test [4] was “inactive” throughout.

In the case of `CCCCCN(CCCOC)C(=O)C(CCC(=O)O)NC(=O)c1ccc(Cl)c(Cl)c1` (stereo not given), the Potency result in test [1], in test [2], in test [3] and in test [4] was “inactive” in each case.

Turning to `C[Si](C)O[Si](C)(C)O[Si](C)(C)O[Si](C)C`, the Potency entry in test [1], in test [2], in test [3] and in test [4] was “inactive” each time.

As to `Cc1cccc2n[nH]nc12`, the Potency result in test [1], in test [2], in test [3] and in test [4] was “inactive” throughout.

Regarding `O=C(O)Cn1c(=O)n(Cc2ccc(Br)cc2F)c(=O)c2ccc(Cl)cc21`, the Potency result in test [1], in test [2], in test [3] and in test [4] was “inactive” each time.

In the case of `O[C@@H](COc1cccc2ncccc12)CN1CCN(C2c3ccccc3[C@@H]3[C@H](c4ccccc42)C3(F)F)CC1` (stereo not given in full), the Potency result in test [1], in test [2], in test [3] and in test [4] was “inactive” each time.

As for `Cc1ccc2ncccc2c1`, the Potency result in test [1], in test [2], in test [3] and in test [4] was “inactive” in each case.

As for `Cc1cc(Cl)c(C)cc1Cl`, the Potency result in test [1], in test [2], in test [3] and in test [4] was “inactive” each time.

`CNS(=O)(=O)c1cc(C(=O)N2CCC(CCN3C4CCC3CC(n3c(C)nc5ccccc53)C4)(c3cccc(F)c3)CC2)c(Cl)cc1F` (stereo not given): the Potency in test [1] is 8.94 µM (active); in test [3], 7.96 µM (active). Also, the Potency result in test [2] and in test [4] was “inactive” in each case.

On to `CC(CCc1ccc(O)cc1)NCCc1ccc(O)c(O)c1` (stereo not given), for which the Potency result in test [1], in test [2], in test [3] and in test [4] was “inactive” throughout.

In the case of `O=S(=O)(O)CC(O)CCl` (stereo not given), the Potency result in test [1], in test [2], in test [3] and in test [4] was “inactive” each time.

As to `CC(O)CNCC(C)O` (stereo not given), the Potency result in test [1], in test [2], in test [3] and in test [4] was “inactive” each time.

Take `CCCCCCCCCCCC(=O)OCC(C)OC(=O)CCCCC(=O)O` (stereo not given): the Potency result in test [1], in test [2], in test [3] and in test [4] was “inactive” each time.

For the compound `Cc1ccc(N(C)C)cc1`, the Potency result in test [1], in test [2], in test [3] and in test [4] was “inactive” throughout.

With `O=c1c(O)c(O)c1=O`, the Potency entry in test [1], in test [2], in test [3] and in test [4] was “inactive” each time.
